Test results reported in the supplement of paper PMC10981050.
“And” between values parts separate entries of the source, which are not always exact repeats. Identical values can stand only once. Counter-ions that a name gives are not always drawn.

The compounds below were run on K562 (assay: cell viability relative to vehicle control; higher = less cytotoxic). Details: 10 µM; SRSF2 genotype: SRSF2 P95H/wt.
In short: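 CRISPR-edited SRSF2 P95 mutant and isogenic wild-type clones of four leukaemia lines were screened against Selleck bioactive, kinase and epigenetic probe libraries, with identity-inconsistent compounds removed. Compounds were acoustically dispensed into 384-well plates at a single 10 µM dose, with 2000 cells in 50 µL medium per well. After 48 h, supernatant was removed and CellTiter-Glo luminescence was read. Viability was expressed as percent of the on-plate DMSO vehicle control, analysed in Genedata Screener.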
`Cc1cc(=O)oc2c(C=O)c(O)ccc12` was tested, and the cell viability was 110% and 118%.
With `Cc1oncc1C(=O)Nc1ccc(C(F)(F)F)cc1` [Leflunomide] the cell viability was 93.4% and 96.5%.
Work on `CCn1c(C(=O)N(C2CC2)C2CC2)cc2c3c(ncn3C)c(Nc3cc(C)n(C)n3)nc21` yielded a cell viability of 103%.
With `CC(/C=C1\SC(=S)N(CC(=O)O)C1=O)=C\c1ccccc1` [Epalrestat] the cell viability was 99.9% and 110%.
For `O=c1[nH]c(=O)n(C2CCCO2)cc1F` (stereo not given), the cell viability was 107% and 105%.
`CC(C(=O)O)c1ccc2c(c1)Cc1cccnc1O2` (stereo not given) [Pranoprofen] was tested, and the cell viability was 105% and 106%.
In the case of `CC1C(=O)OC2C(O)C34C5CC(C(C)(C)C)C36C(OC(=O)C6O)OC4(C(=O)O5)C12O` (stereo not given) [Ginkgolide B], the cell viability is reported as 110%.
In the case of `Cc1nc(N(C)C(=O)Cc2ccc(-c3ccccn3)cc2)sc1S(N)(=O)=O` [Pritelivir (BAY 57-1293)], the cell viability is reported as 99.6% and 99.5%.
For `N[C@@H]1CCCN(c2c(/C=C3\SC(=O)NC3=O)cccc2-c2ccccc2)C1`, the cell viability was 82.5% and 88.2%.
With `CCCCNc1ncc(-c2ccc(CN3CCOCC3)cn2)c(NC2CCC(O)CC2)n1` (stereo not given) the cell viability was 70.7% and 94.8%.
`CCCc1cc(C(N)=S)ccn1` [Protionamide (Prothionamide)] was tested, and the cell viability was 99% and 98.7%.
With `CC(C(=O)O)c1ccc2c(c1)CC(=O)c1ccccc1S2` (stereo not given) [Zaltoprofen] the cell viability was 102% and 98.4%.
For `COc1ccc2cc1Oc1ccc(cc1)C[C@H]1c3c(cc4c(c3Oc3cc5c(cc3OC)CCN(C)[C@@H]5C2)OCO4)CCN1C` [Cepharanthine], the cell viability was 5.44% and 5.78%.
In the case of `CC(COc1ccccc1Cc1ccccc1)N1CCCCC1` (stereo not given) [Benproperine phosphate], the cell viability is reported as 82.8% and 87.2%.
For `Nc1nonc1C(=Nc1ccc(F)c(Cl)c1)NO`, the cell viability was 97% and 107%.
`CC(C)N(CCC(=O)c1ccc2ccccc2c1)Cc1ccccc1` was tested, and the cell viability was 12.2% and 12.8%.
`O=C(NCCN1CCOCC1)c1ccc(Cl)cc1` was tested, and the cell viability was 97.6% and 103%.
`CCS(=O)(=O)CCn1c([N+](=O)[O-])cnc1C` [Tinidazole] was tested, and the cell viability was 96.7% and 92.4%.
`CCOc1ccc(Cc2cc([C@]34OC[C@](CO)(O3)[C@@H](O)[C@H](O)[C@H]4O)ccc2Cl)cc1` [Ertugliflozin] was tested, and the cell viability was 104% and 95.2%.
In the case of `OC[C@H]1O[C@@](CO)(O[C@H]2O[C@H](CO)[C@@H](O)[C@H](O)[C@H]2O)[C@@H](O[C@H]2O[C@H](CO)[C@@H](O)[C@H](O)[C@H]2O)[C@@H]1O` [Melezitose], the cell viability is reported as 107% and 99.6%.
`O=C(O)CCCC[C@@H]1SC[C@@H]2NC(=O)N[C@@H]21` [Biotin (Vitamin B7)] was tested, and the cell viability was 101% and 100%.
With `Cc1nnc(C(=O)NC(C)(C)c2nc(C(=O)NCc3ccc(F)cc3)c(O)c(=O)n2C)o1` [Raltegravir (MK-0518)] the cell viability was 101% and 94.3%.
In the case of `CCOC(=O)C=Cc1ccc(OC)cc1` [Ethyl 4-Methoxycinnamate], the cell viability is reported as 86% and 83.2%.
For `CCNC(=O)[C@@H]1CCCN1C(=O)[C@H](CCCN=C(N)N)NC(=O)[C@H](CC(C)C)NC(=O)[C@@H](CC(C)C)NC(=O)[C@H](Cc1ccc(O)cc1)NC(=O)[C@H](CO)NC(=O)[C@H](Cc1c[nH]c2ccccc12)NC(=O)[C@H](Cc1cnc[nH]1)NC(=O)[C@@H]1CCC(=O)N1` [S3718 Leuprolide Acetate.cdx], the cell viability was 104% and 107%.
`CCCCOc1ccc(C(=O)Nc2ccc(F)cc2F)cc1` was tested, and the cell viability was 91% and 91.9%.
In the case of `O=C(NC1CCN(CCCCC2(C(=O)NCC(F)(F)F)c3ccccc3-c3ccccc32)CC1)c1ccccc1-c1ccc(C(F)(F)F)cc1` [Lomitapide Mesylate], the cell viability is reported as 0.41% and 0.38%.
In the case of `NC(=O)c1cccc(N)c1` [INO-1001 (3-Aminobenzamide)], the cell viability is reported as 96.6% and 95.7%.
With `C=CC(=O)Nc1cc(N2CCN(CC)CC2)ccc1Nc1cc(N(C)C(=O)Nc2c(Cl)c(OC)cc(OC)c2Cl)ncn1` the cell viability was 26.8% and 16.8%.
For `COc1cc(C(=O)NC2CCCNC2)cc(OC)c1OC` (stereo not given) [Troxipide], the cell viability was 98.2% and 99.3%.
For `FC(F)(F)Oc1ccc(-c2ccc3nnc(C(F)(F)F)n3c2)cc1`, the cell viability was 91% and 96.6%.
In the case of `C[Si](C)(C)CCOCn1ccc2c(-c3cn[nH]c3)ncnc21`, the cell viability is reported as 98.4% and 99.6%.
With `CCCNC(=O)Nc1ccc(Oc2ncnc3cc(OC)c(OC)cc23)cc1Cl` the cell viability was 99.4% and 106%.
For `Cc1nc(=O)c2cc(CN(C)c3ccc(C(=O)N[C@@H](CCC(=O)O)C(=O)O)s3)ccc2[nH]1` [Raltitrexed (Tomudex)], the cell viability was 94.9% and 108%.
In the case of `Cc1ccc(C)c(OCCCC(C)(C)C(=O)O)c1` [Gemfibrozil (Lopid)], the cell viability is reported as 108% and 109%.
In the case of `O=C1OC(COc2ccccc2[N+](=O)[O-])CC1Cc1ccccc1` (stereo not given), the cell viability is reported as 95.1% and 98.1%.
For `CCC(=O)O[C@@H]1CC(=O)O[C@H](C)C/C=C/C=C/[C@H](O)[C@H](C)C[C@H](CC=O)[C@H](O[C@@H]2O[C@H](C)[C@@H](O[C@H]3C[C@@](C)(O)[C@@H](OC(=O)CC)[C@H](C)O3)[C@H](N(C)C)[C@H]2O)[C@H]1OC` [Midecamycin], the cell viability was 84.3% and 87.1%.
Compound `CO[C@@]1(NC(=O)CSC[C@@H](N)C(=O)O)C(=O)N2C(C(=O)O)=C(CSc3nnnn3C)CS[C@@H]21` [Cefminox Sodium] has a cell viability of 103%.
`CNC[C@H](O)[C@@H](O)[C@H](O)[C@H](O)CO` [Meglumine] was tested, and the cell viability was 108% and 107%.
`CCCCCCCCCCCCCC(=S)NCCCC[C@H](NC(=O)OCc1ccccc1)C(=O)Nc1ccccc1` [Thiomyristoyl] was tested, and the cell viability was 82.1% and 77.7%.
With `Cc1cc(C(=O)NOCCO)c(Nc2ccc(I)cc2F)n(C)c1=O` the cell viability was 79.1% and 88%.
